# Screening data from PubChem.
# Shown are actives, neighbours in structure and some others; about 0.41% of the full set was active somewhere.
# N370S GC mod = N370S glucocerebrosidase modulation, Gaucher chaperone candidate | P04062 | N370S GC spleen homogenate, 4MU-glucoside fluorescence | Potency, µM (titrated, usually from 59.4 µM), for inactives: at the highest dose activity change, negative = inhibition, hits mostly inhibitors | 0.092% of 330,000 active;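 further: potency means the concentration at half of the fitted maximal effect; 0% = full enzyme activity and -100% = no enzyme basal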
# GLA spleen mod = inhibitors or activators of human alpha-galactosidase in spleen homogenate; P06280; human spleen homogenate, 4MU-alpha-Gal fluorescence, 40 min; Potency, µM (highest dose often 80 µM), inactives show top-dose activity change, negative = inhibition, hits mostly inhibitors; 0.008% of 240,000 active; AID 2107;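 further: potency means the concentration at half of the fitted maximal effect; 0% = enzyme with vehicle and -100% = no enzyme basal signal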
#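 Fluorogenic readout (Ex 365/Em 440 nm) of 4-methylumbelliferone released from 1 mM 4-MU-alpha-galactoside by spleen homogenate, 40 min at 37C, pH 5.0. Data normalized to no-enzyme and enzyme controls; Hill-equation AC50 from compound titrations.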
# GAA spleen mod = lysosomal alpha-glucosidase (human) modulation; 0.006% of 240,000 active; P10253; AID 2112; Potency, µM (series often up to 79.9 µM), without a hit: at the top dose activity change, negative = inhibition, actives largely listed as inhibitors; human spleen homogenate, 4-MU-alpha-glucoside fluorescence;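 further: potency means the concentration at half of the fitted maximal effect; 0% = enzyme with vehicle and -100% = no enzyme basal signal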
#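 Enzyme source: human spleen homogenate, 1 ug/well. Buffer 50 mM citric acid/K phosphate pH 5.0, 0.01% Tween-20. 4-MU-alpha-glucoside 1 mM; 37 C x 40 min; NaOH/glycine stop; fluorescence.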
# GAA glycogen mod = GAA glycogen-cleavage inhibition or activation; P10253; recombinant GAA, glycogen substrate, Amplex Red glucose oxidase fluorescence; Potency, µM (top dose mostly 76.4 µM), without a hit: top-dose activity change, negative = inhibition, hits mostly inhibitors; 0.38% of 300,000 active; AID 2100;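 further: potency means the concentration at half of the fitted maximal effect; 0% = full enzyme reaction and -100% = no-enzyme basal signal; the screen sought inhibitors and activators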
#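 Recombinant human enzyme (4 nM); glycogen substrate; 37 C, 40 min, pH 5.0. Readout: coupled glucose oxidase/Amplex Red fluorescence.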
# GAA inh = alpha-glucosidase (human) inhibition; purified human GAA, 4-MU-alpha-glucoside fluorescence; Potency, µM (titrated, usually from 76.9 µM), without a hit: at the top dose activity change, negative = inhibition, hits mostly inhibitors; AID 1466; 0.005% of 200,000 active;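 further: potency means the concentration at half of the fitted maximal effect; plate controls were uninhibited enzyme wells for no effect and no-enzyme background for full effect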
#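 AC50 values come from Hill fits of compound titrations (up to 77 uM) against 4 nM human enzyme. Substrate 4-methylumbelliferyl-alpha-D-pyranoside at 400 uM, pH 5.0 citrate buffer, 20 min room temperature; fluorescence Ex 365/Em 440 after alkaline stop.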
# GLA inh pH 4.5 = blocks human alpha-galactosidase A at pH 4.5; AID 1467; activity change, negative = inhibition, % at 105 µM; P06280; 230,000 tested, under 10 active; purified enzyme, 4-MU-alpha-Gal fluorescence, pH 4.5;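 further: 0% = full activity with enzyme and -100% = basal without enzyme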
# Target sequence (P06280 whole entry, looked up): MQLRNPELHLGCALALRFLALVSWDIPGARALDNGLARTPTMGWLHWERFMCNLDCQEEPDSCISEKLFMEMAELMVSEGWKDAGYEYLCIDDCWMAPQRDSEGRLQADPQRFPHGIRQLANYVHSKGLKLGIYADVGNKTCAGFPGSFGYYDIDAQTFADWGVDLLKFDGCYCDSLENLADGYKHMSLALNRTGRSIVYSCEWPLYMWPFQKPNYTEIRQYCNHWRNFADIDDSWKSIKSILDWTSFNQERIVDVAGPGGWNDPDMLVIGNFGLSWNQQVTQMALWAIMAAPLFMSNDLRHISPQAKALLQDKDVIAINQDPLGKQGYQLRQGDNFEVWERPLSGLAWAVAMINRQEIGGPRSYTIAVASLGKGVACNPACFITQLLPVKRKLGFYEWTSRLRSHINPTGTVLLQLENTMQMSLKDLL
# Numbers without * were called inactive; ? = inconclusive; nt = no result shown; [ ] = dose if it differs, or a comment. The call rests on the fitted dose curve; in most records, active means well fitted curve in the direction sought with a large enough effect; inconclusive means small, poorly fitted or top-dose-only effect, or another doubt; inactive means no such curve, though single readings can be large; an effect the other way counts as inactive or inconclusive.
SMILES,N370S GC mod,GLA spleen mod,GAA spleen mod,GAA glycogen mod,GAA inh,GLA inh pH 4.5
COC(=O)C1=C(C(=O)OC)[C@@H]2N(C)c3ccccc3[C@@]23C[C@@H](C(=O)OC)N(S(=O)(=O)c2c(C)noc2C)C3=N1,0.5%[12.8 µM],-1.3%[17.5 µM],-8.0%[17.4 µM],nt,nt,1.2
O=C(/C=C/Nc1ccccc1O)c1ccco1,-7.0%,-4.7%,-0.7%,15.7µM*,nt,-8.9
COc1ccc(/C=N/NC(=O)C(=O)NCC2CCCO2)cc1 (configuration not stated),1.1%,2.4%,-5.3%,-4.7%,-2.5%,11.5
COc1ccc(N2C(=O)C(Cl)=C(Nc3c(C)n(C)n(-c4ccccc4)c3=O)C2=O)cc1,-1.7%,-1.9%,1.8%,25.1µM*,5.6%,-14.0
COCC(=O)N1CCc2nc(-c3ccccc3)c3c(c2C1)CO[C@@H](C)C3,7.3%[12.8 µM],2.7%[17.5 µM],-1.5%[17.4 µM],nt,nt,0.0
Oc1ccc(N2CCN(C(c3cccnc3)c3nnnn3Cc3ccccc3)CC2)cc1 (configuration not stated),?,6.0%,2.6%,15.7µM*,0.7%,-5.3
O=C(NC(=S)Nc1cccc2c(O)cccc12)c1ccccc1[N+](=O)[O-],-8.7%,nt,nt,10µM*,nt,nt
CCOC(=O)/C=C/C(=O)OCC(=O)Nc1ccc(Cl)cn1,3.4%,-21.5%,-1.5%,3.9%,3.4%,-8.3
Cc1ccc(C(C(=O)NC(C)(C)C)N(Cc2ccco2)C(=O)Cn2nnc(-c3cccs3)n2)cc1 (configuration not stated),4.5%,9.5%,4.3%,6.4%,-3.8%,-2.5
Cc1[nH]c2ccccc2c1C(O)CN1CCN(c2cccc(C(F)(F)F)c2)CC1 (configuration not stated),?,28.2µM*,-5.9%,-17.5%,?,?
c1ccc(CCn2nnnc2C(c2cccnc2)N2CCN(c3ccccc3)CC2)cc1 (configuration not stated),-5.0%,4.6%,-3.9%,3.0%,-4.1%,6.2
Cc1ccc(NCc2n[nH]c(=S)n2-c2cccc(Cl)c2)cc1,21.8%,-7.1%,-3.2%,?,1.2%,16.3
CCOc1ccc(N(CC(=O)Nc2c(C)cccc2C)S(=O)(=O)c2c(C)[nH]c(=O)[nH]c2=O)cc1,4.47µM*,-1.5%,-0.2%,-2.2%,nt,-10.9
CCOC(=O)C(=O)c1c(-c2ccc(C)cc2)nc2ccccn12,2.8%,2.5%,-5.3%,-9.6%,-5.5%,-5.5
O=C(/C=C/c1ccc(O)c(O)c1)OC(Cc1ccc(O)c(O)c1)C(=O)O (configuration not stated),-18.5%,9.9%,7.7%,2µM*,nt,-7.3
COc1ccc(-c2cc(-c3cc(OC)ccc3O)[nH]n2)cc1,-3.6%,4.0%,3.1%,19.8µM*,-0.3%,0.7
CN(C(Cc1ccc(OS(=O)(=O)c2cccc3cnccc23)cc1)C(=O)N1CCN(c2ccccc2)CC1)S(=O)(=O)c1cccc2cnccc12 (configuration not stated),5.4%,15.2%,4.9%,nt,nt,nt
CC1(C)Cc2c(c(-c3ccccc3)nc3[nH][nH]c(=O)c23)CO1,1.5%,6.6%,-4.8%,5.01µM*,-2.3%,0.2
Nc1ccc(-c2n[nH]c(=O)c3ccccc23)cc1N,-11.1%,-4.8%,-12.0%,17.8µM*,?,-9.5
COc1ccc(N2CCN(CC(=O)NC(=O)NCc3ccco3)CC2)cc1,5.2%,-6.1%,-2.6%,-2.2%,2.4%,-11.4
O=C(CSc1nc(-c2ccccc2)[nH]c1-c1ccccc1)Nc1ccc2c(c1)OCCO2,nt,nt,nt,-7.3%[76.3 µM],nt,nt
CCOC(=O)CNc1c(-c2ccccc2)nc2ccc(Cl)cn12,6.6%,17.8%,0.0%,4.47µM*,-2.2%,7.2
Cc1c(Nc2c3c(c(C#N)c4nc5ccccc5n24)CCC3)c(=O)n(-c2ccccc2)n1C,-8.4%,20.8%,2.9%,7.03µM*,6.3%,-4.0
COCCCNC(=S)NCCc1ccc(F)cc1,1.2%,4.8%,6.0%,2.5%,0.8%,-8.9
CC(C)=CC(=O)Oc1ccc(C(=O)N(C)c2ccccc2I)cc1,-1.1%,5.7%,-1.5%,nt,nt,nt
SMILES,N370S GC mod,GLA spleen mod,GAA spleen mod,GAA glycogen mod,GAA inh,GLA inh pH 4.5
COc1ccc(NC2=C(Cl)C(=O)N(c3ccccc3)C2=O)c(OC)c1,11.5%,-9.9%,-6.8%,2.5%,-9.5%[15.4 µM],nt
Cc1ccc(-c2nc3ccccn3c2Nc2ccc3c(c2)OCCO3)o1,nt,nt,nt,4.47µM*,nt,nt
COCCCNC(=S)NNC(=S)Nc1ccc(F)cc1F,13.1%,3.7%,0.1%,15.7µM*,1.5%,-2.7
O=C(NNC(=O)c1ccccc1F)C1=NN(c2ccccc2)C(=O)CC1,-3.5%,nt,nt,50.1µM*,nt,nt
Cc1cc(C)n2nc(CNS(=O)(=O)c3cccc(Cl)c3)nc2n1,nt,nt,nt,17.2%[76.3 µM],nt,nt
O=C(NCc1ccccc1Cl)c1ccc(CS(=O)(=O)c2ccc(Br)cc2)o1,nt,nt,nt,44.7µM*,nt,nt
Cc1cc(C)cc(N2C(N)=NC(N)=NC2c2cccc(Cl)c2)c1 (configuration not stated),-24.6%,nt,nt,-13.3%,nt,nt
COCCCNC(=S)N/N=C/c1ccc(O)cc1,-17.9%,12.2%,11.1%,31.6µM*,-0.6%,-1.4
CCC(C)NC(=O)c1ccc2c(c1)N=C(C)c1cc(C)ccc1S2 (configuration not stated),nt,nt,nt,-5.6%[76.3 µM],nt,nt
CCC(C)(C)n1nnnc1C(c1ccc2ncccc2c1)N1CCN(c2ccc(O)cc2)CC1 (configuration not stated),?,-0.2%,2.8%,1.41µM*,nt,1.1
CCOC(=O)CNc1c(-c2ccc(OC)cc2)nc2ccc(Cl)cn12,?,1.4%,-1.9%,?,1.5%,-1.5
CN(C)c1ccc(N/C=C/C(=O)c2ccco2)cc1,3.8%[12.8 µM],1.4%,2.0%,12.6µM*,5.3%,-5.4
O=C(NCCCCc1ccccc1)C12CN(Cc3ccccc3)CC1C(c1cccc([N+](=O)[O-])c1)=NO2 (configuration not stated),-7.4%,-8.0%,-8.4%,-9.8%,-2.5%,-11.6
Cc1cc(=O)c2c(O)c3c(O)cc(=O)c4c3c3c(cc(O)c1c23)C(C)(C)C=4O,6.9%,13.9%,-7.3%,nt,nt,-1.5
COC(=O)c1ccc(CSc2nc3ccncc3n2Cc2ccc(F)cc2)cc1,nt,nt,nt,14.4%[76.3 µM],nt,nt
COc1cccc(C2CC(=O)Nc3c2c(=O)[nH]c2nc4ccccc4n32)c1 (configuration not stated),nt,nt,nt,39.8µM*,nt,nt
O=C(Cn1cc(S(=O)(=O)Cc2ccccc2Cl)c2ccccc21)Nc1ccc(F)cc1F,nt,nt,nt,-16.4%[76.3 µM],nt,nt
c1ccc(CNc2nc(-c3ccoc3)nc3ccccc23)cc1,?,-2.3%,2.1%,nt,nt,nt
C/C=C/c1cc(CN2CCN(c3ccc(OC)cc3)CC2)c(O)c(OC)c1,15.3%,-1.9%,-1.9%,14.1µM*,-2.8%,-5.4
C=CCC(Nc1ccc(OC)cc1)(C(=O)OCC)c1ccccc1 (configuration not stated),12.2%,-1.7%,-8.0%,nt,nt,-1.2
CC(C)(C)NC(=S)Nc1ccc(Br)cc1,6.8%,-3.6%,-3.5%,-12.1%,-14.0%,-10.8
Oc1ccc(/C=N/NC(=S)NCC2CCCO2)cc1 (configuration not stated),nt,-0.8%,-11.1%,31.6µM*,-1.8%,-10.0
